Screening data (PubChem)
A selection: hits, their analogues and other compounds. The true share with any hit is near 4%.
697 NFkB inh: lowers PMA/ionomycin-induced NF-kB signal in 697 B cells; AID 435022; 697 B-cell NF-kB luciferase reporter, 16 h; 330,000 compounds, 0.33% hits; inhibition, % at 4 µM; in the data active = inhibition above about 35%
Jurkat NFkB inh: lowers PMA/ionomycin-induced NF-kB signal in Jurkat cells. PMA/ionomycin-induced NF-kB luciferase reporter, luminescence. inhibition, % at 4 µM. 330,000 compounds, 0.53% hits. AID 435003; in the data active = inhibition above about 50%
Gli-Sufu antag: Gli-Sufu pathway antagonism; Sufu-KO-LIGHT fibroblasts, Gli luciferase reporter luminescence; inhibition, % at 5 µM; 340,000 compounds, 0.74% hits; AID 588413;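 active = inhibition above about 55%, limit read from the data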
Beta apoptosis: blocks beta cell apoptosis; INS-1E cytokine-induced death, ATP luminescence, 48 h; percent of positive-control rescue, neutral wells zero; protection from apoptosis, % (no concentration beside the values); 300,000 compounds, 0.8% hits; AID 435005;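 active = Every replicate reaches about 75%, or at least half do and their mean reaches it too, limit read from the data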;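 also: higher means more ATP so stronger rescue from cytokine killing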
Mdm2-MdmX inh: human Mdm2/MdmX binding inhibition. AID 485346. SaOS-2 split-luciferase Mdm2/MdmX complementation, luminescence. inhibition, % at 8 µM. O15151+Q00987. 330,000 compounds, 3% hits;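 active = inhibition of at least 50% at 8 µM in the primary screen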
Target sequence (O15151 whole entry, looked up): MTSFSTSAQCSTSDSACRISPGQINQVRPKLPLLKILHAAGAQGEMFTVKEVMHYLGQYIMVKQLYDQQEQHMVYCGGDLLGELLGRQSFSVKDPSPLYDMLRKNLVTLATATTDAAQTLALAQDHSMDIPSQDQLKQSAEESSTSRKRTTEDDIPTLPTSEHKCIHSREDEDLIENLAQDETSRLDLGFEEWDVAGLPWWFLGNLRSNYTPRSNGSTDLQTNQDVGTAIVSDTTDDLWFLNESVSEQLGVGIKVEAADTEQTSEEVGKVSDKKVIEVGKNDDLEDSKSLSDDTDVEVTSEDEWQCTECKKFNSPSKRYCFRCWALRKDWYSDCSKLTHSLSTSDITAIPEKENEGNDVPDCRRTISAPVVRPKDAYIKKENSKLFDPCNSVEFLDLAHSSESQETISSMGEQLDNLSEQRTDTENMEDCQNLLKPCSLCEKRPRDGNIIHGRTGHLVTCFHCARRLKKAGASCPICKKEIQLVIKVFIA
Target sequence (Q00987 whole entry, looked up): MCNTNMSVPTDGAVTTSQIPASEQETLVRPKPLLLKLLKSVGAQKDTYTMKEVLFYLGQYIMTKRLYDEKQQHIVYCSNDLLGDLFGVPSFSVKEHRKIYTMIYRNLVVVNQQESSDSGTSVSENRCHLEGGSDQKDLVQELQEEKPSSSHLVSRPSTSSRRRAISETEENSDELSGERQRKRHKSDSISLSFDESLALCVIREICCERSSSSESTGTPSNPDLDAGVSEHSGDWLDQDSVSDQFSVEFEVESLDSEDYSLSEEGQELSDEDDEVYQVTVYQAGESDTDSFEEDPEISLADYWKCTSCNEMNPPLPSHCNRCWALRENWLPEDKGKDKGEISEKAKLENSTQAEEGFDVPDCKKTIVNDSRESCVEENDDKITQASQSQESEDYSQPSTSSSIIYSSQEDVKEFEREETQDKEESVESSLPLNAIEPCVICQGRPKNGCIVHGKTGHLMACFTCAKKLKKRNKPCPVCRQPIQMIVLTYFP
Gli antag conf: confirmation of Gli-SUFU pathway antagonists. shares compounds with Gli-Sufu antag. Sufu-KO-LIGHT cells, Gli luciferase reporter, luminescence. inhibition, % at 5 µM. 2,500 compounds, 40% hits. AID 602428;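 active = mean inhibition at 5 µM reaching about 45%, limit read from the data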
SufuKO cytotox: counter-screen for Gli-SUFU antagonists: cytotoxicity; AID 651994; Sufu-KO-LIGHT cells cytotoxicity, ATP luminescence; cytotoxicity, % at 5 µM; shares compounds with Gli-Sufu antag; 2,500 compounds, 32% hits;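 active = mean cytotoxicity at 5 µM above about 25%, limit read from the data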;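 also: cells exposed to compound overnight for roughly 16 to 18 hours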
Wnt3a cs: counter-screen for Gli-SUFU antagonists: Wnt3a reporter inhibition. Wnt-LIGHT cells, Wnt3a-driven luciferase reporter, luminescence. 2,500 compounds, 20% hits. inhibition, % at 6.25 µM. shares compounds with Gli-Sufu antag;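 active = mean inhibition above about 25%, limit read from the data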
Large screens that a line does not name were inactive (follow-up assays come after a bar, where shown).

Cn1c(O)c(N=NC(=O)CNC(=O)c2cccnc2)c2ccccc21	none | Gli antag conf inactive | SufuKO cytotox inactive | Wnt3a cs inactive
COc1ccc(-n2nnc3c(SCC(=O)NCc4ccco4)ncnc32)cc1	Gli-Sufu antag 98 | Gli antag conf inactive | SufuKO cytotox inactive | Wnt3a cs inactive
COc1cccc(-c2nc(CS(=O)(=O)CC(=O)NCCN3CCOCC3)c(C)o2)c1	Gli-Sufu antag 77.1 | Gli antag conf inactive | SufuKO cytotox inactive | Wnt3a cs inactive
COc1cc(C2C3=C(COC3=O)Oc3cc4c(cc32)OCO4)cc(OC)c1O (centres undefined)	none (no result: 697 NFkB inh, Jurkat NFkB inh, Beta apoptosis, Mdm2-MdmX inh) | Gli antag conf 67 | SufuKO cytotox 64 | Wnt3a cs inactive
CCOC(=O)c1sc(=S)n(-c2ccccc2Cl)c1SC	none | Gli antag conf inactive | SufuKO cytotox inactive | Wnt3a cs inactive
CC(OC(=O)CCN=C1NS(=O)(=O)c2ccccc21)C(=O)Nc1ccc(F)cc1 (centres undefined)	none
CN1CCN(CCCNC(=O)CCN2C(=O)COc3ccccc32)CC1	none
Cc1cccc(-n2ncc3c2CCCC3NC(=O)Cc2c(C)noc2C)c1C (centres undefined)	Gli-Sufu antag 59.1 (no result: Beta apoptosis) | Gli antag conf inactive | SufuKO cytotox 31.2 | Wnt3a cs inactive
C/C=C1\NC(=O)[C@H](CC(N)=O)N(C)C(=O)C([C@@H](C)O)NC(=O)C(CCCc2ccc(OC)cc2)NC(=O)[C@H](C(C)C)NC(=O)/C(=C\C)NC(=O)[C@H](O)[C@@H](C[C@@H](O)CCCCCCC)NC(=O)[C@H](C)NC(=O)CN(C)C(=O)[C@H](CCC(N)=O)NC1=O (some centres undefined)	none (no result: 697 NFkB inh, Jurkat NFkB inh, Beta apoptosis, Mdm2-MdmX inh)
COC(=O)[C@@]12CCCCN1[C@H](c1ccc(-c3ccc(Cl)c(Cl)c3)c(OC)c1)[C@@H]1C(=O)N(C)C(=O)[C@@H]12	none (no result: 697 NFkB inh, Jurkat NFkB inh, Beta apoptosis, Mdm2-MdmX inh)
COc1cccc(-c2nc(CS(=O)(=O)CC(=O)NCCCN3CCOCC3)c(C)o2)c1	none
O=C(C[C@H]1C/C=C\C[C@H](NC(=O)OCC2c3ccccc3-c3ccccc32)C(=O)OC[C@@H]2CCCN2C1=O)N[C@H](CO)Cc1ccccc1	none | Gli antag conf 46 | SufuKO cytotox inactive | Wnt3a cs inactive
Cc1cc(C(=O)Nc2ccc(OCc3ccccc3)cc2)c(C)o1	none
CCN1C(=O)[C@H]2[C@@H](c3ccc(-c4ccc(F)cc4)c(OC)c3)N3CCC[C@@]3(C(=O)OC)[C@H]2C1=O	none
O=C(COc1cccc(C(F)(F)F)c1)Nc1nnc(C2CC2)s1	none
COc1cc(/C=C/C(=O)OCC(=O)c2c(N)n(C)c(=O)n(C)c2=O)ccc1OCC#N	none
Cc1oc(-c2ccccc2)cc1C(N)=O	Gli-Sufu antag 100 | Gli antag conf inactive | SufuKO cytotox inactive | Wnt3a cs inactive
Cc1nn(CC(=O)O)c(C)c1N	none
O=C(/C=C/c1cccc([N+](=O)[O-])c1)c1ccco1	none
CC(=O)Nc1ccc(C(=O)NNS(=O)(=O)c2ccc(C)cc2)cc1	none (no result: Beta apoptosis)
CC1CCN(C(=O)Cn2c(=O)n(Cc3ccco3)c(=O)c3sccc32)CC1	none
Cc1cnn2c(C3CC3)ccnc12	Gli-Sufu antag 58 | Gli antag conf inactive | SufuKO cytotox inactive | Wnt3a cs inactive
COc1cccc(NC(=O)CSc2nc3ccccc3cc2Cc2ccccc2)c1	none
O=S(=O)(NCc1ccccn1)c1cc(Cl)ccc1Cl	none
Cc1cccc(-n2c(O)c(C=Nc3ccc4c(c3)OCO4)c3ccccc3c2=O)n1	none
COc1ccc(OCc2cc(=O)[nH]c3ccccc23)cc1	none
Cc1[nH]n(-c2ccccc2)c(=S)c1C=NCCCN=Cc1c(C)[nH]n(-c2ccccc2)c1=S	Gli-Sufu antag 71 | Gli antag conf inactive | SufuKO cytotox 32 | Wnt3a cs inactive
COc1ccc(NS(=O)(=O)c2ccc3c(c2)OCCO3)cc1OC	Gli-Sufu antag 66 | Gli antag conf 60 | SufuKO cytotox 29 | Wnt3a cs 30
Cc1nc2ccc(NS(=O)(=O)c3ccc(F)c(C)c3)cc2[nH]1	Gli-Sufu antag 62 | Gli antag conf 49 | SufuKO cytotox inactive | Wnt3a cs 27
Cc1[nH]c2ccccc2c1SCc1nnc(SCc2ccc(Cl)cc2)n1C	none | Gli antag conf inactive | SufuKO cytotox inactive | Wnt3a cs 43
O=C(O)c1cc(/C=N\O)ccc1OCc1ccccc1	none
O=C(O)C1CCN(C(=O)c2ccccc2Cl)CC1	none
CC1CCN(c2ccc(NC(=S)NC(=O)c3ccc(-c4cccc([N+](=O)[O-])c4)o3)cc2)CC1	none
CCN(CC)CCNS(=O)(=O)c1ccc2c3c(cccc13)C(=O)N2	none
COc1ccc2ccccc2c1CN(C)Cc1ccccc1	Gli-Sufu antag 83 | Gli antag conf inactive | SufuKO cytotox inactive | Wnt3a cs inactive
COc1ccc(S(=O)(=O)NCc2cccnc2)cc1Br	Gli-Sufu antag 59.0 | Gli antag conf inactive | SufuKO cytotox inactive | Wnt3a cs inactive
O=C(C[C@@H]1C/C=C\C[C@H](NC(=O)OCC2c3ccccc3-c3ccccc32)C(=O)OC[C@@H]2CCCN2C1=O)N[C@@H](CO)Cc1ccccc1	none
Cc1ccc(S(=O)(=O)NCC(=O)OC(C)C(=O)NCc2ccc3c(c2)OCO3)cc1 (centres undefined)	none (no result: 697 NFkB inh, Jurkat NFkB inh, Beta apoptosis, Mdm2-MdmX inh)
CC(CCc1ccccc1)NC(=O)C1CC1 (centres undefined)	Gli-Sufu antag 60.9 | Gli antag conf inactive | SufuKO cytotox inactive | Wnt3a cs inactive
Cc1cccc(NC(=O)c2cc([N+](=O)[O-])ccc2Cl)c1O	none (no result: 697 NFkB inh, Jurkat NFkB inh, Mdm2-MdmX inh)
CC(C)CC(=O)/C=C/n1c(=S)oc2ccccc21	none (no result: 697 NFkB inh, Jurkat NFkB inh, Mdm2-MdmX inh)
Cc1ccccc1Cn1c(C)nc2ccccc21	Gli-Sufu antag 68.8 (no result: Beta apoptosis) | Gli antag conf 56.1 | SufuKO cytotox 36.5 | Wnt3a cs 29.9
COc1c(S(=O)(=O)N2CCN(C)CC2)ccc(Cl)c1Cl	none (no result: Beta apoptosis)
O=C(Nc1nnc(-c2cccs2)o1)c1cccc(F)c1	none | Gli antag conf inactive | SufuKO cytotox inactive | Wnt3a cs inactive
COc1ccc(CNCC(O)COc2cccc3c2OC(C)(C)C3)cc1 (centres undefined)	Gli-Sufu antag 59.5 | Gli antag conf 60.5 | SufuKO cytotox 27.5 | Wnt3a cs inactive
COc1nc(N(C)S(=O)(=O)c2ccc(C)cc2)nc(C)c1Br	none (no result: Beta apoptosis)
CCOC(=O)NC1CCc2cc(OC)c(OC)c(OC)c2-c2ccc(SC)c(=O)cc21 (centres undefined)	Gli-Sufu antag 55.2 (no result: 697 NFkB inh, Jurkat NFkB inh, Beta apoptosis, Mdm2-MdmX inh) | Gli antag conf 56.3 | SufuKO cytotox 67.5 | Wnt3a cs 26.1
O=C(NC(=S)Nc1ccc2c(c1)OCCO2)c1ccccc1F	none (no result: Beta apoptosis)
C=Cn1cc[n+](CC(=O)c2ccc(-c3ccccc3)cc2)c1	none | Gli antag conf inactive | SufuKO cytotox inactive | Wnt3a cs inactive
